# From PubChem BioAssay
# mIDH1 inhibitor: blocks human mutant IDH1 R132H enzyme. O75874. IDH1-R132H enzyme, NADPH consumption, diaphorase/resazurin fluorescence. Potency, µM (top dose mostly 76.6 µM), inactives show top-dose activity change, negative = inhibition, most hits filed as inhibitors. actives 0.093% (n = 390,000); note: potency is the fitted concentration of half-maximal effect; % is set by controls: 0 for no effect and ±100 for the full control effect; nearly all actives have a fitted effect of over 65% in size
#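 IDH1-R132H (0.5 ug/mL dispensed) in pH 7.5 Tris buffer was preincubated 30 min with compound, then given a substrate mix of 0.016 mM NADPH and 2 mM alpha-KG for 80 min at room temperature; remaining NADPH was read by diaphorase/resazurin fluorescence.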
# GLP1R cytotox: cytotoxicity in counter-screen for GLP-1R inverse agonists; actives 0.13% (n = 410,000); Potency, µM (titrated, usually from 38.3 µM), for the others: top-dose activity change, negative = inhibition, usual class: inhibitors; HEK293 cAMP-luciferase reporter cells, luminescence, 24 h;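 note: loss of luciferase light is scored as toxicity; potency is the fitted concentration of half-maximal effect; % is set by controls: 0 for no effect and ±100 for the full control effect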
#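 Quantitative HTS format, 1536 wells, 200 cells/uL seeded. Compounds: 23 nL, 24 h, 37 °C. Detection: luciferase reagent, luminescence at 12 min RT; decreased signal taken as cytotoxic.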
# TrxR1 inh-1: inhibitors of rat thioredoxin reductase 1; O89049; recombinant rTrxR1, NADPH fluorescence consumption, selenite substrate; Potency, µM (series often up to 114 µM), without a hit: at the top dose activity change, negative = inhibition, most hits filed as inhibitors; actives 1% (n = 390,000); AID 588453; note: potency is the fitted concentration of half-maximal effect; % is set by controls: 0 for no effect and ±100 for the full control effect; nearly all actives have a fitted effect of over 65% in size
#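 Rat TrxR1 (90 nM in the dispensed reagent) was pre-reduced with 400 uM NADPH for 5 min at room temperature, then incubated with compound for 15 min. After 400 uM selenite was added, NADPH fluorescence (Ex 340/Em 450 nm) was followed for 8 min.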
# GLP1R ag: agonists of human GLP-1 receptor. AID 624172. HEK293 GLP-1R CRE-luciferase, luminescence, 4-6 h; cells express a hypersensitive GLP-1R form. P43220. Potency, µM (series often up to 45.6 µM), inactives show top-dose activation, actives largely listed as activators. actives 0.007% (n = 380,000); note: potency is the fitted concentration of half-maximal effect; % of control where 0% means no effect
# Target sequence (P43220 whole entry, looked up): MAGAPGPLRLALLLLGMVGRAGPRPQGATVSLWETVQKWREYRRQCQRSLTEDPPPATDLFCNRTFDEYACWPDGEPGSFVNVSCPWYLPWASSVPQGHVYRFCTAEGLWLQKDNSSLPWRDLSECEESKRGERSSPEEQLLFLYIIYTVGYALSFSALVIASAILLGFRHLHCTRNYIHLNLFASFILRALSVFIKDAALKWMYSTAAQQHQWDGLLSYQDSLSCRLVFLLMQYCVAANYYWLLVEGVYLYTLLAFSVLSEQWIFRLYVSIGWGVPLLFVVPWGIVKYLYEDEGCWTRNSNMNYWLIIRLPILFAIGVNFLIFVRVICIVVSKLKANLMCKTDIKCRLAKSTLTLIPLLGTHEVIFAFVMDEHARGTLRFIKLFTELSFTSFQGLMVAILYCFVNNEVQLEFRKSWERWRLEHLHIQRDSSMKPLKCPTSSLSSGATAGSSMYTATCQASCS
# TrxR1 substrate: is turned over as a substrate by rat TrxR1. Potency, µM (titrated, usually from 114 µM), for the others: top-dose activity change, negative = substrate turnover. purified TrxR1 substrate turnover, NADPH consumption readout. O89049. actives 0.01% (n = 390,000); note: potency is the fitted concentration of half-maximal effect; % is set by controls: 0 for no effect and ±100 for the full control effect; nearly all actives have a fitted effect of over 50% in size
#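 Rat TrxR1, dispensed at 90 nM, was prereduced with 400 uM NADPH (final) for 5 min at ~22 deg C, then incubated with compound 15 min before 400 uM selenite. A first-read NADPH fluorescence drop versus no-compound background flagged substrates.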
# GLP1R inv ag: GLP-1 receptor (human) inverse agonism | AID 624417 | actives 1.6% (n = 410,000) | Potency, µM (doses to about 38.3 µM), for the others: at the highest dose activity change, negative = inhibition, actives largely listed as inhibitors | HEK293 GLP-1R CRE-luciferase, luminescence, 24 h; GLP-1R form is constitutively active; note: potency is the fitted concentration of half-maximal effect; % is set by controls: 0 for no effect and ±100 for the full control effect; nearly all actives have a fitted effect of over 55% in size
#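 HEK293 cells stably co-expressing constitutively active GLP-1R and a cAMP-responsive luciferase reporter were seeded in DMEM with 10% Nu serum, given compounds after 12 h, and incubated 24 h at 37 deg C. Luminescence was then read.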
# GR counterassay: inhibits human glutathione reductase in TrxR1 counterassay | purified GR, DTNB reduction absorbance 405 nm kinetic | shares compounds with TrxR1 inh-1 | activity change, negative = inhibition, % at 57.1 µM | 55 tested, under 10 active
# TrxR1 inh-2: validation of rat thioredoxin reductase 1 inhibitors. actives 50% (n = 55). shares compounds with TrxR1 inh-1. recombinant TrxR1, NADPH fluorescence consumption, selenite substrate. Potency, µM, usual class: inhibitors. AID 652023
# TrxR1 insulin: TrxR1 inhibition in insulin mechanism assay. shares compounds with TrxR1 inh-1. TrxR1 Trx-coupled insulin reduction, NADPH absorbance 340 nm. Potency, µM. actives 20% (n = 55). AID 652037;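 active = compounds with a measured potency under 100 micromolar; inconclusive = filed, but no rule given; inactive = potency at or above that, or unmeasurable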
# TrxR1 inh-3: blocks rat TrxR1 reduction of DTNB. purified TrxR1, DTNB reduction, A412. shares compounds with TrxR1 inh-1. Potency, µM. actives 90% (n = 55);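 active = a half-inhibiting concentration could be measured and was below 100 µM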
# IDH1 autofl: interferes with resorufin fluorescence in IDH1 counter-screen; shares compounds with mIDH1 inhibitor; Resorufin detection reagent fluorescence interference, cell-free; inhibition of signal, % at 51.2 µM; 750 tested, under 10 active;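 note: 0% = wells with normal resorufin and full inhibition = wells lacking resorufin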
# IDH1 WT: wild-type IDH1 (human) inhibition counterscreen; shares compounds with mIDH1 inhibitor; WT IDH1 enzyme, NADPH diaphorase/resazurin fluorescence; Potency, µM (series often up to 115 µM), without a hit: top-dose activity change, negative = inhibition, hits mostly inhibitors; actives 9% (n = 750); AID 623995;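 note: potency is the fitted concentration of half-maximal effect; 0% = full WT IDH1 enzyme control and full inhibition = no enzyme wells; nearly all actives have a fitted effect of over 55% in size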
# IDH1 R132H conf: mutant IDH1 (human) inhibition, confirmed; shares compounds with mIDH1 inhibitor; actives 83% (n = 750); AID 624002; Potency, µM (top dose mostly 76.6 µM), for inactives: at the top dose activity change, negative = inhibition, actives largely listed as inhibitors; IDH1 R132H enzyme, NADPH diaphorase/resazurin fluorescence; note: potency is the fitted concentration of half-maximal effect; nearly all actives have a fitted effect of over 50% in size
# Numbers without * were called inactive; u = inconclusive; x = no result given; ! = repeats disagree; [ ] = another dose, or the depositor's remark. Only some compounds are listed: those with a hit (about 2.7% of all), similar ones and a draw of the others. Unless noted, calls come from the whole dose curve; as a rule, active = well fitted curve in the direction sought with a large enough effect; inconclusive = small, poorly fitted or top-dose-only effect, or another doubt; inactive = no such curve, though single readings can be large; an effect the other way counts as inactive or inconclusive.
SMILES,mIDH1 inhibitor,GLP1R cytotox,TrxR1 inh-1,GLP1R ag,TrxR1 substrate,GLP1R inv ag,others
O=C(NC(=O)c1c(F)cccc1F)Nc1cc(Cl)c(F)c(Cl)c1F,-4.6%,-1.3%,27.6%[57.1 µM],-3.0%,4.5%[57.1 µM],0.7%,
[2H]c1c([2H])c([2H])c(-c2nc(N3CCCCCC3)sc2C(=O)c2ccccc2)c([2H])c1[2H],-0.4%,15.1%,8.0%[57.1 µM],-0.7%,5.4%[57.1 µM],2µM*,
CCCCNCCOc1ccccc1-c1ccccc1,5.2%,u,-16.0%,-4.2%,0.0%,0.0%,
N#CC1=C(N)NC(SCC(=O)Nc2ccc(Br)cc2)=C(C#N)C12CCCCC2,u,u,15.4%[57.1 µM],-0.7%,-24.8%[57.1 µM],7.94µM*,IDH1 autofl=1.4;IDH1 WT=6.9%;IDH1 R132H conf=22.4µM*
Nc1c(C(=O)Nc2ccc(OC(F)(F)F)cc2)sc2nc3c(cc12)N1CCC3CC1,2.0%,2.0%,42.2%,x,94.4%,u,
Nc1nc(CCl)nc(N(c2ccccc2)c2ccccc2)n1,-2.8%,u,2.4%[11.4 µM],u,10.9%[11.4 µM],u,
Cc1ccc2nc(Cl)c3nnnn3c2c1,0.0%,u,8.91µM*,-4.4%,2.6%,-13.3%,
CN1CCN(c2ccccc2N)CC1,5.5%,-9.5%,0.1%,-9.4%,-0.2%,0.4%,
CN1C(=O)/C(=C\c2ccc(N3CCCCCC3)cc2)C(=O)NC1=S,46.5µM*,1.8%,20µM*,1.6%,-2.2%,-10.0%,IDH1 autofl=-12.3;IDH1 WT=-3.9%;IDH1 R132H conf=22.4µM*
CCCSc1cc(OC)c(CCN)cc1OC,x,x,x,8.5%[110 µM],x,x,
C=C1C(=O)O[C@@H]2C[C@@H](C)[C@@H]3C=CC(=O)[C@@]3(C)[C@@H](OC(=O)CC(=O)O[C@H]3[C@@H]4C(=C)C(=O)O[C@@H]4C[C@@H](C)[C@@H]4C=CC(=O)[C@]43C)[C@H]12,u,u,u,-9.9%,2.7%,-90.6%,IDH1 autofl=9.1;IDH1 WT=-10.1%;IDH1 R132H conf=u
Cc1ccc(C)c(N2CCN(c3nc4ccc(Cl)cc4n4cnnc34)CC2)c1,x,-4.8%,10.6%,x,29.5%,11.4%,
O=C1C=CC2C3C(=O)N(c4ccccc4)C(=O)C3C1N2Cc1ccccc1 (stereo not drawn),-17.6%,10µM*,3.55µM*,-17.8%,5.7%[11.4 µM],u,GR counterassay=-0.9;TrxR1 inh-2=u;TrxR1 insulin=17µM*;TrxR1 inh-3=1.49µM*
CC(=O)[C@H]1CC[C@H]2[C@@H]3CC=C4C[C@@H](OS(=O)(=O)O)CC[C@]4(C)[C@H]3CC[C@]12C,39.8µM*,-8.4%,8.2%,0.3%,4.0%,29.9%,IDH1 autofl=10.0;IDH1 WT=-2.5%;IDH1 R132H conf=39.8µM*
COc1cccc(-c2coc3c(C)c4oc(=O)c(CCC(=O)O)c(C)c4cc23)c1,26.1µM*,39.1%,2.4%,18.6%,9.1%,-11.3%,IDH1 autofl=11.5;IDH1 WT=35.5µM*;IDH1 R132H conf=25.1µM*
O=C(NCc1cccnc1)/C(=C\c1ccc(-c2ccc(Br)cc2)o1)S(=O)(=O)c1ccccc1,-23.5%,u,31.6µM*,-39.2%,3.6%,1.78µM*,
C=CCC1(C(C)CCC)C(=O)NC(=O)NC1=O (stereo not drawn),x,x,x,0.9%[96 µM],x,x,
CC(=O)NC(CCc1ccc(Cl)c(Cl)c1)c1cccc(O)c(=O)c1 (stereo not drawn),6.9%,u,x,-2.6%,x,u,
COc1cc(O)c(C(=O)O)c(-c2cc(O)c(O)cc2C)c1,-3.9%,-24.1%,0.794µM*,-1.6%,0.4%[57.1 µM],-5.2%,
CC(C)(C)c1ccc(C(=O)C2CCCN(C3CCC3)C2)cc1 (stereo not drawn),3.7%,-8.8%,-16.8%,25.8%,-7.9%,10µM*,
CS(=O)(=O)c1sc(C#N)c2c1C(=O)CC(c1ccccc1)C2 (stereo not drawn),-10.7%,11.2µM*,-85.6%,-10.5%,-4.0%,u,
CN(C)CC(C(=O)Cc1ccccc1)c1ccccc1 (stereo not drawn),0.7%,u,-54.0%[57.1 µM],-8.2%,16.4%[57.1 µM],5.01µM*,
C=C1C(=O)OC2CC(C)C3C=CC(=O)C3(C)C(O)C12 (stereo not drawn),6.0%,-64.7%,-54.2%[57.1 µM],-33.7%,-3.1%[57.1 µM],u,
O=c1c2ccccc2nc(-c2ccccc2)n1-c1ccncc1,-8.9%,13.2%,13.4%,11.7%,2.1%,0.0%,
